# Mcl1-Noxa inh: disrupts binding of human Mcl-1 to Noxa peptide. Q07820. TR-FRET Mcl-1/Noxa peptide binding, 2 h. inhibition, % at 21.7 µM. 220,000 tested, 1.5% active. AID 1022;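 active means compounds that cut the protein-peptide binding signal by more than 50% relative to plate controls in a single-dose test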;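 further: His-tagged Mcl-1 with rhodamine Noxa BH3 peptide and terbium anti-His antibody; 0% = Mcl-1 plus Noxa peptide wells and 100% = peptide-only wells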
# NCF1 inh: blocks human p47phox regulatory protein of NADPH oxidases. P14598. p47phox/p22phox peptide binding, fluorescence polarization, 2 h. inhibition, % at 24.7 µM. 220,000 tested, 0.53% active. AID 1274;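 active means inhibition above about 30%, limit read from the data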;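 further: 0% = p47phox with labelled peptide and 100% = labelled peptide alone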
# Target sequence (P14598 whole entry, looked up): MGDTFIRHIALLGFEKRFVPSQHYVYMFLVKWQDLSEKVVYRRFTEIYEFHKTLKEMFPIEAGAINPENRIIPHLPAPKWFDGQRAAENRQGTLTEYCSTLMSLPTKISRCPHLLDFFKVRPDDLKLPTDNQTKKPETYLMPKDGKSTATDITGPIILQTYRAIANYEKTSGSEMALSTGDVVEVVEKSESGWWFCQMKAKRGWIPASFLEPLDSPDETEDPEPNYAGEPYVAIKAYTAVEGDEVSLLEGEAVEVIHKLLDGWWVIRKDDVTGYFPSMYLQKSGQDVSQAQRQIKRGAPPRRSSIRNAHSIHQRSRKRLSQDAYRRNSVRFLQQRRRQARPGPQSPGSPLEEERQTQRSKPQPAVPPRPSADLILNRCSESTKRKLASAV
# Mcl1 Bid PPI: disrupts binding of human Mcl-1 to Bid peptide; TR-FRET Mcl-1/Bid-Dy647 peptide binding, 1536-well; 220,000 tested, 0.97% active; inhibition, % at 21.7 µM;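 active means compounds that cut the binding signal by more than half at the single screening dose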;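 further: His-tagged Mcl-1 with europium anti-His antibody binding Bid BH3 peptide; 0% = Mcl-1 plus peptide wells and 100% = peptide-only wells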
# 14-3-3 Bad PPI: disrupts binding of bovine 14-3-3 zeta to phospho-Bad peptide | AID 781 | TR-FRET 14-3-3zeta/Dy647-pBad peptide displacement, 1 h | P63103 | inhibition, % at 21.7 µM | 220,000 tested, 0.71% active;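 active means inhibition above about 70%, limit read from the data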;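 further: 0% = full 14-3-3 plus peptide FRET controls and 100% = background without 14-3-3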
# Mcl-1 Bim block: disrupts Bim peptide binding to human Mcl-1. Q07820. Bead-based flow cytometry, Bim peptide-Mcl-1 binding. inhibition, % at 10 µM. 190,000 tested, 0.1% active; in the data active means inhibition above about 40%;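 further: 0% = no compound tracer wells and 100% = peptide blocker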
# An asterisk follows results filed as active; . = not tested or not shown; [ ] = remark or other dose. Only some compounds are listed: those with a hit (about 3.1% of all), similar ones and a draw of the others.
SMILES,Mcl1-Noxa inh,NCF1 inh,Mcl1 Bid PPI,14-3-3 Bad PPI,Mcl-1 Bim block
COc1ccccc1CNC(=O)Nc1cccs1,-2,-23,-38,-6,-2
Cc1ccc(OCC(=O)O/N=C(\N)c2ccccn2)cc1,10,-14,-28,-5,0
Nc1c(N2CCCCC2)c2ccccc2oc1=O,6,-6,-40,-19,2
CCOc1ccc(C(=O)n2cnnc2N)cc1,4,2,-8,1,.
CNC(=O)c1c(NC(=O)c2cc(-c3cc(C)c(C)cc3O)n[nH]2)sc2c1CCCC2,60*,3,9,29,.
CN(C)c1ccc(NC(=O)c2ccc3c(c2)nnn3C)cc1,61*,-2,-59,-14,0
COc1ccc(-c2cc(=O)oc3cc(OCC(=O)c4cccc([N+](=O)[O-])c4)ccc23)cc1,46,64*,50,70*[fluorescence artefact?],2
Cc1nc2ccccc2n1CC(=O)NC1CCCCCC1,6,-11,-4,-2,.
Cc1cc(-c2csc(NC(=O)c3ccc(=O)n(C)n3)n2)c(C)n1CC1CCCO1 (stereo not drawn),54*,7,-20,11,0
NC(=O)C(=CNc1nc(-c2ccc(Cl)c(Cl)c2)cs1)C(N)=O,73*,12,-35,26,.
CC1(C)CC(=O)C2=C(C1)Nc1ncnn1C2c1cccs1 (stereo not drawn),21,-4,-23,0,1
Cc1cc(N)ccc1-n1c(C)ccc1C,26,-6,-204,-7,0
O=S(=O)(O)c1nc2ccccc2n1Cc1ccccc1,-1,-18,0,71*,4
Cc1ccc2nc(NC(=O)c3ccc4ncsc4c3)sc2c1,49,-26,30,29,-2
C[C@@H](C(=O)Nc1nc2ccc(F)cc2s1)N1C(=O)C2CC=CCC2C1=O (stereo partly drawn),-8,-4,95*,-5,-2
CNC(=O)N(O)C1N(c2ccccc2)C(=S)SC1(C)C (stereo not drawn),8,-26,-19,-4,0
COc1ccc(/C=C2\SC(=O)N(CC(=O)NNC(=O)c3ccccc3O)C2=O)cc1,53*,15,48,62,-2
CCc1nc(N2CCN(Cc3ccc4c(c3)OCO4)CC2)c2oc3ccccc3c2n1,27,-8,-4,80*,-1
CCN(CC)C(=N)N1c2ccccc2CCC1C (stereo not drawn),11,7,-15,-7,3
CN(C)S(=O)(=O)c1cc(C(=O)NCC2CCCO2)c(Cl)cc1Cl (stereo not drawn),15,-11,-4,1,-3
COc1ccc2c(c1)c(=O)oc1cc(OCC(=O)N3CCc4ccccc4C3)ccc12,58*,-10,53*,18,-5
Nc1c(S(=O)(=O)c2ccccc2)c2nc3ccccc3nc2n1/N=C/c1ccco1,73*,-53,3,-9,4
CC(C)(C)c1ccc(OC(=O)c2ccc(-n3cncn3)nc2)cc1,-4,0,-10,-7,0
CCOC(=O)C1(Cc2ccccc2Cl)CCN(C(=O)c2cnccn2)CC1,16,5,-25,-5,23
O=C(Nc1ccccc1)c1ccc2ccccc2n1,5,-7,-4,80*,-1
SMILES,Mcl1-Noxa inh,NCF1 inh,Mcl1 Bid PPI,14-3-3 Bad PPI,Mcl-1 Bim block
Oc1cc2c(cc1O)[C@@H](c1ccccc1)CNCC2,67*,0,-19,-7,7
CCCS(=O)(=O)N1CCN=C1SCc1cccc(C)c1,5,0,-23,66,-5
O=C(NNc1c2ccccc2nc2ccccc12)c1ccccc1O,64*,25,23,3,-18
CC(=O)N1C=Cc2c(c(C)c3c([nH]c4ccccc43)c2C)C1,-3,77*,-50,-6,.
COC(=O)CN1C(=O)N/C(=C/c2ccc(OC)cc2)C1=O,29,-5,-37,4,-7
Cc1ccccc1CNC(=O)CN(c1cccc([N+](=O)[O-])c1)S(C)(=O)=O,6,-10,-11,-3,0
O=C(Nc1ccc(OC(F)(F)F)cc1)c1ccc2ccccc2n1,1,-7,-2,-14,0
CCCc1cc(=O)[nH]c(SCCCCN2C(=O)c3ccccc3C2=O)n1,11,1,0,-7,0
CS(=O)(=O)N1CCN(c2ccc([N+](=O)[O-])c(NCCN3CCOCC3)c2)CC1,23,144*,-37,6,-3
O=c1[nH]c(=O)n(CCc2ccc(F)cc2)c(O)c1C=NCc1ccc2c(c1)OCO2,-21,-12,53*,56,-7
COc1cc(C(=O)Nc2ccc(S(=O)(=O)N(C)c3ccccc3)cc2)cc(OC)c1OC,-4,-13,-26,-2,-7
Cc1ccc(NC(=S)Nc2ccccn2)cc1C,-6,-16,-21,-1,.
O=C(c1cccc(F)c1)N1CCN(Cc2ccco2)CC1,-9,-5,-14,61,-1
COc1ccccc1NC(=O)CSc1nnnn1-c1ccc2c(c1)OCO2,0,9,99*,4,-2
CC(C)CC1NC(=O)N(CC(=O)N2c3ccccc3NC(=O)C2(C)C)C1=O (stereo not drawn),82*,0,-29,-10,0
COC/C=C/C1=CC2=CC(=O)C(C)(OC(=O)c3cnc4ccccc4n3)C(=O)C2=CN1Cc1ccccc1 (stereo not drawn),34,8,-44,-3,.
COCCCn1cc(C(=O)c2ccccc2OCC(=O)Nc2cccc(F)c2)cc(C#N)c1=O,8,-14,-2,-1,-2
O=C(Nc1ccc(OC(F)F)c(Cl)c1)Nc1ccc2c(c1)OCO2,21,7,1,5,-5
COc1ccc2c(=O)c3c(=O)n(CCc4ccccc4)c(C(C)C)nc3oc2c1,10,-9,77*,16,.
Cc1cc(C(=O)N/N=C/c2ccc([N+](=O)[O-])o2)c(C)o1,15,56*,-20,1,.
FC(F)(F)c1ccc(Oc2ccc(Cl)cc2Br)nc1,4,6,3,1,0
Cn1c2ccccc2c(=O)c2c(=O)n(-c3ccccc3)c(-c3ccc(C(C)(C)C)cc3)nc21,-6,17,22,7,.
Cc1cccc(-c2n[nH]c(=S)n2C)c1,13,-1,-29,-1,-4
CN(C)CCCN(Cc1ccccc1)C(=S)Nc1cccc(C(F)(F)F)c1,13,-8,-25,-4,-8
CCn1c(SCC(=O)N/N=C/c2ccccc2OCC(=O)O)nnc1-c1ccc(C)cc1,18,-11,-43,3,.
CCOc1ccc(NC(=O)c2ccc(NC(=O)c3cn4c5c(c(N6CCN(C)CC6)c(F)cc5c3=O)OCC4C)cc2)cc1 (stereo not drawn),-36,82*,-113,-22,-8
O=C(CS(=O)(=O)Cc1ccccc1)Nc1nc2ccccc2s1,7,56*,-21,-4,-1
CCN(c1ccccc1)S(=O)(=O)c1cc(C(=O)Oc2ccc3c(C)cc(=O)oc3c2)ccc1C,22,-39,-9,2,0

# Compound activity (PubChem BioAssay)
